Assay results published in the supplement of paper PMC6555819.

Key:
Assay in all cases: PBM binding z-score (relative to random genomic background probes); higher = stronger binding; sequences stand for … in GC…GCGATTGACAGCGTAGAATGAAGG
[1] = system: PPARg:RXRa DBDmut IVT, anti-RXR (DBD mutation: RXRa K156A/R161A, NR concentration 270 nM, RXRa partner concentration 90 nM)
Summary of the method: (§1)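 Random background probes are the reference for binding z-scores. These scores derive from regression-normalized fluorescence on custom Agilent 4×180K protein-binding microarrays incubated 1 h with ligand-free nuclear receptor dimers. Binding was detected with antibodies against each partner (one per run).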

[2] = system: PPARg:RXRa IVT, anti-PPARg (NR concentration 270 nM, RXRa partner concentration 90 nM)
Summary of the method: as §1

[3] = system: PPARg DBDmut:RXRa IVT, anti-PPARg (DBD mutation: PPARg1 K132A/R137A, NR concentration 270 nM, RXRa partner concentration 90 nM)
Summary of the method: as §1

[4] = system: PPARg DBDmut IVT, anti-PPARg (DBD mutation: PPARg1 K132A/R137A, NR concentration 270 nM)
Summary of the method: as §1

[5] = system: PPARg homodimer (NR concentration 180 nM)
Summary of the method: as §1

[6] = system: PXR:RXRa (NR concentration 270 nM, RXRa partner concentration 90 nM)
Summary of the method: as §1

[7] = system: PXR homodimer (NR concentration 270 nM)
Summary of the method: as §1

[8] = system: RARa:RXR (NR concentration 270 nM, RXRa partner concentration 90 nM)
Summary of the method: as §1

[9] = system: RARa homodimer (NR concentration 270 nM)
Summary of the method: as §1

[10] = system: RARb:RXRa (NR concentration 270 nM, RXRa partner concentration 90 nM)
Summary of the method: as §1

[11] = system: RARb homodimer (NR concentration 270 nM)
Summary of the method: as §1

[12] = system: RARg:RXRa (NR concentration 270 nM, RXRa partner concentration 90 nM)
Summary of the method: as §1

[13] = system: RARg homodimer (NR concentration 270 nM)
Summary of the method: as §1

[14] = system: RXRa DBDmut IVT, anti-RXR (DBD mutation: RXRa K156A/R161A, NR concentration 90 nM)
Summary of the method: as §1

[15] = system: RXRa homodimer (NR concentration 180 nM)
Summary of the method: as §1

[16] = system: THRa:RXRa (NR concentration 90 nM, RXRa partner concentration 90 nM)
Summary of the method: as §1

[17] = system: THRa homodimer (NR concentration 90 nM)
Summary of the method: as §1

[18] = system: VDR homodimer (NR concentration 270 nM)
Summary of the method: as §1

| Sequence | PBM binding z-score [1] | PBM binding z-score [2] | PBM binding z-score [3] | PBM binding z-score [4] | PBM binding z-score [5] | PBM binding z-score [6] | PBM binding z-score [7] | PBM binding z-score [8] | PBM binding z-score [9] | PBM binding z-score [10] | PBM binding z-score [11] | PBM binding z-score [12] | PBM binding z-score [13] | PBM binding z-score [14] | PBM binding z-score [15] | PBM binding z-score [16] | PBM binding z-score [17] | PBM binding z-score [18] |
| --- | --- | --- | --- | --- | --- | --- | --- | --- | --- | --- | --- | --- | --- | --- | --- | --- | --- | --- |
| CCTTACGGGTCACGAGGTTATTGCACGACGAGCG | 4.41 | 5.61 | 1.02 | 0.757 | 3.66 | 4.88 | 0.56 | 6.61 | 1.28 | 4.57 | 4.19 | 6.12 | 5.46 | 1.83 | 7.15 | 3.67 | 1.4 | 2.55 |
| AGAATGAGGTTACCATAGATCAGGGAAACGCTTG | 3.38 | 3.18 | 0.359 | 0.63 | 0.136 | 0.897 | 0.179 | 1.54 | 0.172 | 1.79 | 0.58 | 1.89 | 1.72 | 1.13 | 2.38 | 2.59 | 0.611 | 0.117 |
| GATACAGGCTCAGCTAGAGGCCAGAGTATGGAAA | -1.07 | -0.379 | -0.391 | -1.01 | -0.531 | -0.951 | -0.872 | -0.733 | -0.86 | -0.294 | -0.469 | -0.109 | -0.0931 | -0.906 | -0.529 | -1.13 | -0.801 | -0.924 |
| ATCCCTAGGTAACAAGTTCAGTGAAAGAGAGGAC | 0.293 | 0.638 | 0.652 | 0.582 | 1.15 | 1.7 | 1.53 | 0.808 | 0.946 | 1.51 | 1.94 | 1.09 | 1.15 | 0.955 | 0.712 | 1.65 | 1.17 | 2.48 |
| ATATGTAGGTTATCGGGTCATTCGGTTTGCGCAT | 7.54 | 7.29 | 1.79 | 2.8 | 2.29 | 3.5 | 5.62 | 3.42 | 1.12 | 2.45 | 2.88 | 3.2 | 2.3 | 1.52 | 3.53 | 3.28 | 2.94 | 4.19 |
| TCTCGGAGGACACGAATGGTCAGAGCTCGACATC | 1.33 | -0.256 | -0.6 | -0.622 | -0.755 | -0.324 | -0.617 | -0.159 | -0.635 | 1.5 | 0.664 | 0.332 | 1.29 | 0.733 | 0.156 | 1.01 | 0.00528 | -0.606 |
| CCTCGGAGGACAGCAGGTCAGAGCTGTCCGCTTT | -0.0532 | -0.162 | -1.57 | -1.57 | 0.113 | 0.0301 | -0.196 | 0.742 | -0.236 | 2.04 | 2.25 | 2.17 | 1.91 | -0.0565 | 0.242 | 1.74 | 0.123 | -0.273 |
| GCTAGTTGCTCAGTAAAAGGTCACACACCGGTCG | 0.44 | 1.7 | -0.262 | 0.0665 | 2.95 | 4.84 | 0.686 | 5.72 | 1.56 | 4.1 | 5.11 | 4.7 | 4.02 | 0.441 | 5.17 | 3.61 | 1.73 | 1.14 |
| ATCGAAAGGTCGATGGTGAGTATACCCACCCGAA | -0.671 | 0.8 | 0.684 | 0.102 | 1.04 | 1.51 | -0.361 | 2.18 | 0.322 | 3.03 | 1.45 | 3.25 | 3.01 | 0.438 | 3.21 | 1.26 | -0.577 | 0.213 |
| TATACAGGGTCAAAGGCCAGGGTACGAATGTCGA | 2.06 | 4.98 | 2.34 | 1.6 | 2.3 | 4.41 | 0.905 | 6.05 | 1.67 | 4.48 | 3.71 | 5.77 | 5.14 | 2.73 | 7.42 | 3.73 | 1.2 | 3.31 |
| TCAGACTGGTGAAGGTAACTCAGGTACGCAGTCG | 1.41 | 0.112 | -0.324 | -0.759 | -0.234 | 0.0294 | -0.386 | 0.305 | -0.373 | -0.0149 | -0.0938 | -0.218 | -0.262 | 0.596 | 0.463 | 0.985 | 0.0816 | -0.271 |
| TCATATAGGTAATACAGGTGAAAGTAGGCATCTA | 3.97 | 3.61 | 1.94 | 1.73 | 1.39 | 0.952 | 0.772 | 1.07 | 1.69 | 0.613 | 0.649 | 0.714 | 0.742 | 1.81 | 1.2 | 1.05 | 0.429 | 0.305 |
| CAAACCAGGTCAAGGTCAAAGTCGGTTTGTGCCA | 6.42 | 7.16 | 2.64 | 2.41 | 4.71 | 5.84 | 2.63 | 6.02 | 2.21 | 5.38 | 5.11 | 6.13 | 6.35 | 3.39 | 6.52 | 4.77 | 4.35 | 4.97 |
| TCTATTAGTTGATTAGGGCACCCGAAACAGCGGA | 2.25 | 1.68 | 0.695 | 1.2 | 1.1 | 0.419 | 0.671 | 0.573 | 1.64 | 0.873 | 0.537 | 0.623 | 0.797 | 1.22 | 0.445 | 0.654 | 0.582 | 0.203 |
| CTGACTGGGGCAAAGGTTACCATACTCAGTACGA | 6.27 | 6.51 | 0.767 | 0.374 | 1.19 | 2.61 | 0.266 | 4.17 | 0.228 | 2.67 | 2.6 | 3.83 | 2.21 | 0.587 | 4.06 | 2.08 | 0.233 | 0.376 |
